Compound activity deposited in PubChem BioAssay by several laboratories.
Rows were chosen to be rich in hits. Some 4.1% of all compounds tested hit in one or more screens of this group.
GDH-TPI counter: GDH-TPI coupled enzyme inhibition counter-screen. GDH-TPI coupled enzyme counterscreen, NADH absorbance. inhibition, % at 4.8 µM. hit rate 1.2% among 360,000; in the data active = inhibition above about 30%;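 note: 0% = DMSO wells and 100% = wells lacking the enzyme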
Rv3671c inh: inhibitors of M. tuberculosis serine protease Rv3671c; P9WHR9; inhibition, % at 5.96 µM; hit rate 0.048% among 320,000; AID 2606; in the data active = inhibition above about 38%;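 note: extracellular domain of Rv3671c used as enzyme; 0% = enzyme with DMSO and 100% = no enzyme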
Mtb UGM inh: blocks M. tuberculosis UGM enzyme | P9WIQ1 | purified UGM, fluorescence polarization probe displacement | inhibition, % at 10 µM | hit rate 0.06% among 320,000 | AID 504406; in the data active = inhibition above about 10%, passing the limit was not always enough
Mtb FBA inh: Mtb fructose-bisphosphate aldolase inhibition; purified M. tuberculosis FBA, fluorescence read-out; inhibition, % at 1 µM; P9WQA3; hit rate 2.3% among 360,000; AID 588726; in the data active = inhibition above about 27%;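 note: 0% = vehicle and 100% = reference inhibitor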
RecA intein inh: Mtb RecA intein splicing inhibition. P9WHJ3. cell-free RecA intein splicing, fluorescence. inhibition, % (concentration not given with the values). hit rate 0.75% among 290,000. AID 2221; in the data active = inhibition above about 30%;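 note: 0% = vehicle wells and 100% = reference inhibitor control wells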
Target sequence (P9WHJ3 whole entry, looked up): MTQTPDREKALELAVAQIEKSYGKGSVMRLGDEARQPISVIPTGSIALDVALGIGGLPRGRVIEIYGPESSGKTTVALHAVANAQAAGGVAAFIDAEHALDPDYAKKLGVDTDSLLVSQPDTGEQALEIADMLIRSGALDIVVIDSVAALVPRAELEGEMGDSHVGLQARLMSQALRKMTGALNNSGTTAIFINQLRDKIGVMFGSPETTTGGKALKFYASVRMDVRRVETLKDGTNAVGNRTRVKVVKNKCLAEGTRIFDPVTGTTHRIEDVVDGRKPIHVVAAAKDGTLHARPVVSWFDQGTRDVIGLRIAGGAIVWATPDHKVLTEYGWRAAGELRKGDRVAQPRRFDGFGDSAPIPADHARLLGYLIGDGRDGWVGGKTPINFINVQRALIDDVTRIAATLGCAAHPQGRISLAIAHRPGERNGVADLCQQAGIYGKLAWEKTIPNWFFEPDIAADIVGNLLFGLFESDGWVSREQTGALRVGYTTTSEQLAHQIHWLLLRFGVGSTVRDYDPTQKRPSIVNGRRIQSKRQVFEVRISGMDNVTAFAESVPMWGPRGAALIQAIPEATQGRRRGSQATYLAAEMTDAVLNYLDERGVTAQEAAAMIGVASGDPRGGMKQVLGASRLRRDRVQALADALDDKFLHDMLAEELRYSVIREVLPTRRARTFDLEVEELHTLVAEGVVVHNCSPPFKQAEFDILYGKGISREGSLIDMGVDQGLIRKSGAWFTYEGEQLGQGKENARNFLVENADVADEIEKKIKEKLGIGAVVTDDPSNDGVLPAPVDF
BH1578 lux ind: quorum light induction in luxS cqsA deficient V. cholerae. V. cholerae BH1578 lux reporter, luminescence, 6 h. activation, % at 18.7 µM. hit rate 0.16% among 350,000; in the data active = activation mostly above about 9.7%, no sharp cut-off
The depositor's hits bear a star; i = inactive; nt = no result shown; + = active, no number.

SMILES	GDH-TPI counter	Rv3671c inh	Mtb UGM inh	Mtb FBA inh	RecA intein inh	BH1578 lux ind
Cc1cc(C)n(CC(=O)N2CCCC(N3CCN(c4ccc(F)cc4)CC3)C2)n1 (configuration not stated)	8.4	-0.1	1.3	5.5	-1.8	i
O=C(NCc1ccc(F)cc1)C1CCN(S(=O)(=O)c2cccc3nonc23)CC1	-3.0	1.7	1.2	-2.3	nt	i
CCOC(=O)C1CCN(c2nc(N)c3c(N)nc(SCC(=O)O)cc3c2C#N)CC1	8.1	nt	nt	25.5	45.2*	-0.5
O=C1NC(=S)N/C1=C/c1cccnc1	45.0*	-2.3	-2.5	-1.0	0.0	-0.1
CSc1nc(-c2ccc(Cl)cc2)nc(N)c1C#N	-3.1	1.8	-0.9	0.3	0.8	-0.3
COc1ccc(C(=O)NCCc2ccc(F)cc2)cc1OC	-1.9	-2.2	0.4	-1.5	-1.7	0.3
O=[N+]([O-])c1ccc(Oc2ccc(/C=N/O)cc2)nc1	5.8	3.8	4.9	3.0	nt	-0.2
COc1ccccc1NC(=O)CCCCCN1C(=O)c2cccc3cccc(c23)C1=O	9.4	-13.2	4.8	1.6	nt	-1.3
COc1cccc(N2CCN(C(=O)CCC(=O)c3ccc(Cl)s3)CC2)c1	-6.7	-5.1	0.3	-1.8	nt	i
N#Cc1c(N)c(C(=O)c2ccc(Br)cc2)n2c1CCC2	31.1*	2.0	-0.3	0.7	1.5	i
O=S(=O)(N/N=C\c1ccccc1O)c1ccc(Cl)cc1	6.9	nt	-0.3	-0.2	1.5	0.4
O=C(O)c1ccccc1NS(=O)(=O)c1ccc(NN=Cc2ccc(F)cc2)c([N+](=O)[O-])c1	13.3	1.4	-0.6	-2.3	nt	i
COc1ccc(NC(=O)C(=O)NNC(=O)c2cccs2)c(OC)c1	36.2*	-1.9	-1.7	1.4	1.5	-0.3
Cc1c(O)ccc2c3c(c(=O)oc12)CCCC3	11.7	-1.2	0.0	193.3*	nt	i
O=C(Cn1cc(C(=O)c2ccco2)c2ccccc21)Nc1ccccc1	34.4*	-6.7	9.9	-3.2	-1.2	nt
COc1ccc(COc2cc(-c3cccc(OC)c3)nc3ccc(N)cc23)cc1	4.4	-3.8	-1.4	53.8*	-145.9	i
O=S1(=O)N=C(N/N=C/c2cccs2)c2ccccc21	38.6*	6.9	1.4	-3.4	-0.3	-0.1
O=C(C1CCCN1S(=O)(=O)c1ccc(Cl)cc1)N1CCCCC1 (configuration not stated)	8.0	0.6	1.3	2.3	-3.0	i
CC(C)CN(C(=O)COc1ccc2ccc(=O)oc2c1)C1CCS(=O)(=O)C1 (configuration not stated)	9.6	0.6	-0.5	21.5	-0.7	-3.1
O=c1c2ccccc2nc(/C=C/c2ccccc2)n1CCc1ccccc1	3.4	-24.2	2.5	0.9	-1.7	0.2
COc1cccc(Cn2c3ccc(NC(=O)Cc4cc(OC)ccc4OC)cc3c(=O)n2C)c1	2.7	nt	nt	152.2*	nt	i
O=S(=O)(/N=C(/Nc1cccc2ccccc12)c1ccccc1)c1ccc(F)cc1	3.1	-12.1	0.0	2.6	3.3	i
Oc1ccc(C(=Nc2ccccc2)c2ccccc2)c(O)c1	44.9*	nt	nt	-2.0	nt	i
COC(=O)Nc1ccc2ccc3c(NC(=O)OC)ccc4ccc1c2c43	43.9*	nt	nt	+	nt	-4.5
COc1ccc(OC)c(NC(=O)C2=C(C)Nc3ncnn3C2c2cccs2)c1 (configuration not stated)	0.9	-3.4	-0.2	2.2	-3.2	+
SMILES	GDH-TPI counter	Rv3671c inh	Mtb UGM inh	Mtb FBA inh	RecA intein inh	BH1578 lux ind
COc1ccc(Cl)cc1NC(=O)CN(C)C(=O)c1cc2ccccc2cc1O	-14.0	0.7	-0.1	-0.7	-0.2	-6.2
CCN(CC)C(=O)CSc1n[nH]c(=O)n1CCc1ccccc1	-3.0	6.5	-2.1	148.2*	-1.7	-1.6
O=C(O)c1ccc(C=NN2CCCCCC2)cc1	35.9*	nt	nt	3.9	nt	i
Cc1cccc(N(C(=O)CNC(=O)c2ccco2)C(C(=O)NC2CCCCC2)c2cccnc2)c1 (configuration not stated)	8.3	-10.8	0.3	1.7	-2.2	i
CC1(C(=O)NCCc2c[nH]c3ccccc23)CCN1Cc1ccccc1OC(F)F (configuration not stated)	-5.8	nt	nt	-0.7	nt	-0.2
O=c1cc(-c2ccc(O)cc2)oc2c(-c3c(O)cc(O)c4c(=O)cc(-c5ccc(O)cc5)oc34)c(O)cc(O)c12	35.3*	-9.5	nt	1.1	nt	-0.6
CCN(C(=O)CN1C(=O)S/C(=C\c2cccc(Cl)c2)C1=O)C1CCS(=O)(=O)C1 (configuration not stated)	23.5	7.1	-3.5	-3.3	9.0	i
COc1ccc2c(c1)c1ncn(CCCN3CCOCC3)c(=O)c1n2C	9.4	-6.8	2.3	170.0*	3.3	i
